Compound activity deposited in PubChem BioAssay by University of Kansas High Throughput Screening Laboratory.
Pf apPOL block: Pf-apPOL DNA polymerase inhibition; Recombinant Pf-apPOL, molecular beacon fluorescence, 1.5 h; inhibition, % at 10 µM; actives 0.25% (n = 210,000); AID 1794808
mHTT-CaM PPI inh: inhibitors of human mutant huntingtin-calmodulin interaction. actives 3.6% (n = 190,000). inhibition, % at 15 µM. AID 1671202. AlphaScreen His-mHTT/GST-CaM binding, luminescence;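 further: 0% = both proteins with DMSO and 100% = one protein alone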
* = called active by the depositor; . = no result shown; + = active, no number. An excerpt weighted towards active compounds, which were near 3.5% of everything screened. No stated cut-off is given here; in the data, active means inhibition above about 50%; inactive means the rest.

SMILES	Pf apPOL block	mHTT-CaM PPI inh
O=C1CN(C(=O)CCC2CCCC2)C(c2ccc(F)cc2)c2cc(Br)ccc2N1 (stereo unspecified)	-3.0	77.0*
CCn1c(C2CCN(C(=O)Nc3cccc(C(F)(F)F)c3)C2)nc2cccnc21 (stereo unspecified)	-2.8	10.1
O=C1CC(NCc2ccncc2)C(=O)N1c1ccccc1 (stereo unspecified)	-9.1	1.5
O=[N+]([O-])c1ccccc1C=Nc1ccc2nc(-c3ccccc3)[nH]c2c1	-10.2	32.0
CCn1cc(/C=C2\C(=O)NC(=O)N(c3ccc(C)cc3)C2=O)c2ccccc21	47.4	53.0*
COc1ccc(C2C3=C(CCCC3=O)Nc3nc(-c4cccc(Cl)c4)nn32)cc1OC (stereo unspecified)	-6.5	18.2
COc1cccc(OC)c1C(=O)Oc1ccc2c(c1)OC(=Cc1cccnc1)C2=O	-4.5	5.6
Cn1c(=O)cc2c3c(c(N4CCCCC4)ccc31)C(=O)c1ccccc1-2	-9.1	55.0*
CCN(CC)CCNC(=O)CN1N=C(c2ccc(Cl)cc2)CCC1=O	-91.9	0.0
O=c1c2c(nc3n1CC(O)CS3)-c1ccccc1CC21CCCC1 (stereo unspecified)	4.7	0.8
Cc1ccc(NS(=O)(=O)c2cccc3c2C(=O)c2ccccc2C3=O)c(C)c1	-5.1	57.0*
O=C(c1cn2c(n1)COCC2)N1CCC(Cc2ccccc2)CC1	-5.2	35.5
CC(=O)Nc1cc(C(=O)N2CCN(c3cccc(C)c3C)CC2)c2ccc(C)nc2c1	-33.6	95.2*
CN1C=C/C(=C\c2cccc[n+]2C)c2ccccc21	0.4	13.0
COc1cc(OC)cc(C(=O)N2CCCC3(C2)Nc2ccccc2NC3=NC(C)(C)C)c1 (stereo unspecified)	4.4	20.7
CN1c2ccccc2C(=O)NC12CCN(C(=O)NCCc1ccccc1)CC2	-7.1	2.2
O=C(C1CCCCC1)N1CCC(O)(c2ccccc2)C(N2CCCC2)C1 (stereo unspecified)	-10.8	50.9*
COc1ccccc1NC(=O)c1c(NC(=O)c2ccco2)sc2c1CCCC2	1.0	-1.5
O=C1NC(c2ccc(Br)cc2)C(=C(O)c2ccccc2)C1=O (stereo unspecified)	8.0	7.8
COc1ccc(Nc2nnc(-c3ccc(C(=O)NCCO)cc3)c3ccccc23)cc1	-4.0	1.8
CC(C)CC(=O)Nc1cnc(N2CCOCC2)nc1	5.3	-1.3
CCN(CC)CCNC(=O)CN1C(=O)/C(=C/c2ccc(C(F)(F)F)cc2)Sc2ccccc21	-3.5	100.0*
Brc1ccc(-n2cc(-c3ccccc3)c3c(N4CCOCC4)ncnc32)cc1	-3.8	-3.0
Cc1ccc(NC(=O)NCc2ccnc(N3CCSCC3)c2)c(C)c1	1.8	4.5
CCc1cccc(CC)c1NC(=O)Cc1ccc(Cl)cc1	0.9	-0.2
SMILES	Pf apPOL block	mHTT-CaM PPI inh
O=C1Nc2ccc(Br)cc2/C1=C/C1CC=CCC1 (stereo unspecified)	3.8	51.0*
Clc1cccc(CN2CCc3nc(N4CCN(c5ncccn5)CC4)ncc3C2)c1	-6.5	100.3*
COc1ccc(-c2nc3n(n2)C(c2ccccc2)C2=C(CC(C)(C)CC2=O)N3)cc1 (stereo unspecified)	-4.1	51.6*
CC1(C)CC(=O)C2=C(C1)OC(N)=C(C#N)C2c1cn(-c2ccccc2)nc1-c1ccc(Cl)cc1 (stereo unspecified)	0.8	100.2*
Cc1ccc(S(=O)(=O)N2CCSC2c2ccccc2Cl)c(C)c1 (stereo unspecified)	-3.7	-55.0
CC(=O)N1CCc2[nH]c3ccc(C(=O)N4CCCC4)cc3c2C1	-0.5	61.3*
CCOc1ccc2c(=O)c(-c3ccc(OC)c(OC)c3)c(C(F)(F)F)oc2c1	-1.9	8.0
CC(C)(C)c1ccc(OCC(O)CN2CCN(Cc3ccc4c(c3)OCO4)CC2)cc1 (stereo unspecified)	-1.4	23.8
O=C(Nc1nnc(-c2ccsc2)o1)C1(c2ccccc2)CCOCC1	-149.2	99.7*
O=c1nc(/C=C/c2cccn2-c2ccc([N+](=O)[O-])cc2)cc(C(F)(F)F)[nH]1	-1.4	8.0
Nc1ccccc1N=Cc1cc(Br)cc(Cl)c1O	1.9	66.0*
COc1ccc(Cl)cc1NC(=O)c1c(NCc2cccnc2)sc2c1CCCC2	-18.0	79.0*
O=C(Nc1ccc(F)cc1)Nc1ccc(Cl)c(Cl)c1	-6.2	-26.4
Cc1ccc(-n2[nH]c(=O)c(C=c3c(C)c(C#N)c4nc5ccccc5n4c3=O)c2O)cc1Cl	3.3	51.0*
CC(=O)c1cccc(NC(=O)c2c(F)cccc2F)c1	-7.0	-5.7
COc1cccc(-n2nc(C(=O)N3CCN(c4cccc(Cl)c4)CC3)c3ccccc3c2=O)c1	-1.8	61.0*
COc1ccccc1-c1nc(C2CCN(C(=O)Cc3cccs3)CC2)no1	-2.8	24.0
Cc1ccc2oc(-c3cc(NC(=O)c4ccccc4C)ccc3O)nc2c1	-1.5	2.4
Cc1ccnc2c(NC(=O)CCN3C(=O)C4CC=C(Cl)CC4C3=O)cccc12 (stereo unspecified)	-5.9	16.0
FC(F)(F)c1cnc2c(c1)[nH]c(=S)n2-c1ccc(Cl)cc1	-0.6	.
CN(C)/C=C/c1c(C=O)c2cc([N+](=O)[O-])ccc2n1C	-7.3	99.8*
CCN(CC)C(C)CN1c2ccccc2Sc2ccccc21 (stereo unspecified)	-3.4	.
COc1ccc(Cl)cc1C(=O)N1CCN(c2ccccc2F)CC1	-11.1	-1.0
CCOC(=O)CCc1c(CC(=O)OCC)c[nH]c1C=NO	99.4*	.
CC1(C)CC(=O)C2=C(C1)c1c(ccc3ncccc13)NC2c1ccccc1 (stereo unspecified)	-0.8	19.0
